Source: PubChem BioAssay (National Center for Advancing Translational Sciences (NCATS))
AmpC inh detg: qHTS Inhibitors of AmpC Beta-Lactamase (assay with detergent); P00811; AmpC hydrolysis of nitrocefin, absorbance 480 nm, 0.01% Triton; Potency, µM (highest dose often 114 µM), for the others: top-dose activity change, negative = inhibition, actives largely listed as inhibitors; hit rate 0.041% among 370,000; AID 485294, 2010;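 also: 0% = no-compound wells and -100% = no-enzyme wells; nearly all actives have a fitted effect of over 25% in size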
Target sequence (P00811 whole entry, looked up): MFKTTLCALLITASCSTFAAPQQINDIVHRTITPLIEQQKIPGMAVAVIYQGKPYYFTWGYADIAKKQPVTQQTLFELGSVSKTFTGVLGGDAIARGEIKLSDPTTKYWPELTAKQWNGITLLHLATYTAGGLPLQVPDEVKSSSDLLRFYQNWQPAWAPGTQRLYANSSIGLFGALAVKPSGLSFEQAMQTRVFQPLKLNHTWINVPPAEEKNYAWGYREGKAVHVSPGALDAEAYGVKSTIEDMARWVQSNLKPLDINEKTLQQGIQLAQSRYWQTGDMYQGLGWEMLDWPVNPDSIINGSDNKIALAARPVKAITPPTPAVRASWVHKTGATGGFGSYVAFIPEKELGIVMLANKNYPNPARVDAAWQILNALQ
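20 mM phosphate pH 7.0 + 0.01% (detergent screen) or 0.0001% Triton X-100; 5.3 nM AmpC reagent; cpd preinc 15 min RT; nitrocefin (800 uM stock) to start; A480 q20 s × 4 min; Activity was normalised to no-enzyme and no-compound control wells.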
AmpC inh no detg: qHTS Inhibitors of AmpC Beta-Lactamase (assay without detergent); P00811; AmpC nitrocefin hydrolysis, absorbance 480 nm, 0.0001% Triton; Potency, µM (series often up to 57.1 µM), for the others: at the top dose activity change, negative = inhibition, hits mostly inhibitors; hit rate 0.52% among 330,000; AID 485341, 2010;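 also: plate controls were no compound for no effect and no enzyme for full effect; nearly all actives have a fitted effect of over 20% in size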
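20 mM phosphate pH 7.0 + 0.01% (detergent screen) or 0.0001% Triton X-100; 5.3 nM AmpC reagent; cpd preinc 15 min RT; nitrocefin (800 uM stock) to start; A480 q20 s × 4 min; Activity was normalised to no-enzyme and no-compound control wells.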
SARS PLpro yeast: qHTS of Yeast-based Assay for SARS-CoV PLP; S. cerevisiae expressing SARS-CoV PLpro, growth rescue; Potency, µM (highest dose often 32.9 µM), for the others: at the top dose activity, positive = growth rescue, hits mostly activators; hit rate 0.19% among 330,000; AID 485353, 2010; calls by dose curve; also: 0% is about no effect; nearly all actives have a fitted effect of over 55% in size
Vaccinia mCherry: qHTS for Stage-Specific Inhibitors of Vaccinia Orthopoxvirus: mCherry Reporter Primary qHTS | Vaccinia virus mCherry reporter infection, fluorescence | Potency, µM (highest dose often 36.5 µM), without a hit: top-dose activity change, negative = inhibition, hits mostly inhibitors | hit rate 0.63% among 310,000 | AID 720579, 2013; calls by dose curve; tested in A549 cells; also: % is scaled to controls: 0 for no effect and ±100 for the full control effect; nearly all actives have a fitted effect of over 35% in size
Vaccinia Venus: qHTS for Stage-Specific Inhibitors of Vaccinia Orthopoxvirus: Venus Reporter Primary qHTS. hit rate 0.46% among 330,000. Potency, µM (doses to about 36.5 µM), without a hit: at the top dose activity change, negative = inhibition, hits mostly inhibitors. Vaccinia virus Venus reporter expression, fluorescence; calls by dose curve; tested in A549 cells; also: % is scaled to controls: 0 for no effect and ±100 for the full control effect; nearly all actives have a fitted effect of over 30% in size
Starred values were filed as active, the others as inactive; i = inactive; ? = inconclusive; . = no result given; [ ] = dose if it differs, or a comment. Rows were chosen to be rich in hits. Some 1.3% of all compounds tested hit in one or more screens of this group. Unless noted, calls follow the shape of the dose curve; as a rule, active = well fitted curve in the direction sought with a large enough effect; inconclusive = small, poorly fitted or top-dose-only effect, or another doubt; inactive = no such curve, though single readings can be large; an effect the other way counts as inactive or inconclusive. Potency is read from the fitted curve at half-maximal effect.

SMILES	AmpC inh detg	AmpC inh no detg	SARS PLpro yeast	Vaccinia mCherry	Vaccinia Venus
CN(C)CCCNC(=O)/C(=C/c1ccc(-c2ccc([N+](=O)[O-])cc2)o1)NC(=O)c1ccccc1	2%	104%	-1%	.	.
Oc1ccccc1NCC(O)Cn1ccc2ccccc21 (configuration not stated)	?	-24%	-11%	.	.
CCn1cc(C2=NCCO2)c2ccccc21	1%	-13%	11%	10µM*	?
O=c1cc2oc3cc(O)c(O)cc3c(-c3ccccc3[N+](=O)[O-])c-2cc1O	-7%	1.1µM*	?	-21%	-11%
NC(=O)N/N=C1\CCS(=O)(=O)c2ccc(F)cc21	-5%	-6%	2%	-11%	-6%
CN(C)CC(C)(C)CNC(=O)c1cnn(-c2ncc3c(n2)-c2ccccc2CC3)c1-c1ccco1	.	.	.	-3%	-7%
Cc1ccc(CNC(=O)CCNS(=O)(=O)c2ccc3c(c2)CCCC(=O)N3)cc1	-5%	.	.	-2%	-1%
Cc1ccc(-c2ccc(/C=N/NC(=S)Nc3ccccc3)o2)cc1[N+](=O)[O-]	-6%	3.5µM*	22%	.	.
COC(=O)c1cc(C(=O)N2CCN(c3ccccc3OC)CC2)cc([N+](=O)[O-])c1	-14%	-9%	-1%	2.8µM*	-16%
O=C(CN(c1ccc(Cl)cc1)S(=O)(=O)c1ccc(Cl)c([N+](=O)[O-])c1)NCCc1ccc(F)cc1	-3%	32µM*	4%	?	-8%
Cn1c(=O)c(=O)n(C)c2cc(S(=O)(=O)CCC(=O)N3CCOCC3)ccc21	6%	4µM*	12%	5%	-1%
CN(C)CCCn1cnc2c(c1=N)C(c1ccccc1)c1ccc3ccccc3c1O2 (configuration not stated)	-3%	201%	-1%	?	18µM*
Cc1nc([N+](=O)[O-])cn1CC(=O)c1ccc2c(c1)OCCCO2	.	.	.	-7%	-8%
O=C(CSc1nnc(-c2ccccc2)o1)N1CCCC1	0%	-18%	0%	i	-7%
CCN(CC)c1ccc(/C=N/NC(=O)c2cccc(S(=O)(=O)Nc3ccccc3OC)c2)c(O)c1	-10%	-41%	1.8µM*	2.5µM*	?
CCN(C(=O)COC(=O)/C=C/c1cccc(Br)c1)C1CCS(=O)(=O)C1 (configuration not stated)	-8%	53%	-8%	?	?
CCOC(=O)N1CCC(NC(=O)c2ccc3snnc3c2)CC1	?	45µM*	3%	-15%	-11%
Cc1[nH]c2ccccc2c1C(=O)C(C)OC(=O)c1ccc(NC(=O)CC#N)cc1 (configuration not stated)	14%	-29%	-1%	-6%	-16%
CC[C@H](CO)Nc1nc(Nc2cccc(Cl)c2)c2ncn(C(C)C)c2n1	-8%	103%	-1%	?	10µM*
S=C1NC2=C(CCC/C2=C\c2ccccc2)C(c2ccccc2)N1 (configuration not stated)	-12%	11µM*	-3%	i	3%
COc1cccc(/C=N\NC(=O)c2ccc(Cn3cc(Br)c([N+](=O)[O-])n3)o2)c1O	4%	12%	5%	1.3µM*	?
Cc1c(C(=O)NCC(C)C)sc2ncnc(NCC3CCCO3)c12 (configuration not stated)	.	.	.	-11%	-1%
COC1C=CC23c4cc5c(cc4CN(CC2O)C3C1)OCO5 (configuration not stated)	.	.	.	1.3µM*	1.8µM*
COc1cccc(C(=O)Oc2ccc(/C=N/Nc3ccc(C(=O)O)cc3)cc2OC)c1	-13%	-39%	0%	-26%	-12%
O=C(CSc1nc2[nH]ncc2c(=O)n1-c1ccccc1)NCCc1ccccc1	-3%	-26%	5%	-15%	-11%
CC1CCCCC1NC(=O)Cn1ncc2ccccc21 (configuration not stated)	?	3.2µM*	4%	2%	-8%
CCc1ccc(-n2c(=O)c3c4c(sc3n(CC(=O)c3ccc(Cl)cc3)c2=O)CCC4)cc1	11%	.	.	-26%	-28%
CCS(=O)(=O)c1ccc2oc(SCC(=O)NCc3ccccc3)nc2c1	-7%	-8%[2.29 µM]	1%	1%	-1%
Cn1c(=O)c2c(-c3ccc(C(C)(C)C)cc3)n(N3CCOCC3)cc2n(C)c1=O	35µM*	-10%	2%	-2%	7%
